From the supplement of paper PMC12350171
Structures can show the parent of a compound that is named as a salt.

system: Haemophilus parainfluenzae; test: growth AUC normalised to DMSO control (fraction of control); higher = less growth inhibition, active = hit call of the paper; conditions: 20 µM
In short: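 For the AUC endpoint, growth curves were integrated by the trapezoidal rule up to the exponential-to-stationary transition and normalised to DMSO controls on the same plate. The curves came from OD578 readings taken hourly for 24 h, in three biological replicates. Pathogens had been passaged anaerobically twice and inoculated at an OD578 of 0.01 into pre-reduced mGAM plates carrying 20 μM compound and 1% DMSO, sealed with breathable membranes. Medium for Haemophilus parainfluenzae also contained hemin and NAD.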

Row | SMILES | growth AUC normalised to DMSO control
1 | CC(C(=O)O)c1ccc(C(=O)c2ccccc2)s1 (centres undefined) [Tiaprofenic acid] | 1 (inactive)
2 | O=C(O)CCC(=O)c1ccc(-c2ccccc2)cc1 [Fenbufen] | 0.905 (inactive)
3 | CCN(CC)C(=S)SSC(=S)N(CC)CC [Disulfiram] | 0.979 (inactive)
4 | COc1ccc(NS(=O)(=O)c2ccc(N)cc2)nn1 [Sulfamethoxypyridazine] | 1.04 (inactive)
5 | NC(CO)C(=O)NNCc1ccc(O)c(O)c1O (centres undefined) [Benserazide hydrochloride] | 1.05 (inactive)
6 | Cc1cnc(C(=O)O)c[n+]1[O-] [Acipimox] | 0.94 (inactive)
7 | CC(=O)CC(c1ccccc1)c1c(O)c2ccccc2oc1=O (centres undefined) [Warfarin] | 1.02 (inactive)
8 | Cc1c(O)c(=O)n(-c2ccccc2)n1C [Antipyrine, 4-hydroxy] | 0.974 (inactive)
9 | CCN(CC)CCNC(=O)c1ccc(N)cc1 [Procainamide hydrochloride] | 0.983 (inactive)
10 | NC[C@@H]1O[C@H](O[C@H]2[C@@H](O)[C@H](O[C@@H]3[C@@H](O)[C@H](N)C[C@H](N)[C@H]3O[C@H]3O[C@H](CN)[C@@H](O)[C@H](O)[C@H]3N)O[C@@H]2CO)[C@H](N)[C@@H](O)[C@@H]1O [Neomycin sulfate] | 0.923 (inactive)
11 | CN(C)CCOC1=Cc2ccccc2Sc2ccc(Cl)cc21 [Zotepine] | 0.891 (inactive)
12 | CCOc1ccccc1OCC1CNCCO1 (centres undefined) [Viloxazine hydrochloride] | 0.967 (inactive)
13 | CC[C@]12CCCN3CCc4c(n(c5ccccc45)[C@@](O)(C(=O)OC)C1)[C@@H]32 [Vincamine] | 0.98 (inactive)
14 | O=c1[nH]c(=O)n([C@H]2C[C@H](O)[C@@H](CO)O2)cc1F [Floxuridine] | 0.0967 (active)
15 | COc1c2occc2c(OC)c2c(=O)cc(C)oc12 [Khellin] | 0.993 (inactive)
16 | CC[C@H](C)[C@H]1O[C@]2(C=C[C@@H]1C)C[C@@H]1C[C@@H](C/C=C(\C)[C@@H](O[C@H]3C[C@H](OC)[C@@H](O[C@H]4C[C@H](OC)[C@@H](O)[C@H](C)O4)[C@H](C)O3)[C@@H](C)/C=C/C=C3\CO[C@@H]4[C@H](O)C(C)=C[C@@H](C(=O)O1)[C@]34O)O2.CO[C@H]1C[C@H](O[C@H]2[C@H](C)O[C@@H](O[C@@H]3/C(C)=C/C[C@@H]4C[C@@H](C[C@]5(C=C[C@H](C)[C@@H](C(C)C)O5)O4)OC(=O)[C@@H]4C=C(C)[C@@H](O)[C@H]5OC/C(=C\C=C\[C@@H]3C)[C@]54O)C[C@@H]2OC)O[C@@H](C)[C@@H]1O [Avermectin B1] | 0.997 (inactive)
17 | CO/N=C(\C(=O)N[C@@H]1C(=O)N2C(C(=O)O)=C(C[N+]3(C)CCCC3)CS[C@H]12)c1csc(N)n1 [Cefepime hydrochloride] | 0.0407 (active)
18 | CCCCOc1cc(C(=O)NCCN(CC)CC)c2ccccc2n1 [Dibucaine] | 0.849 (inactive)
19 | CC(=O)Nc1ccc(O)cc1 [Acetaminophen] | 0.952 (inactive)
20 | CC(c1cc2ccccc2s1)N(O)C(N)=O (centres undefined) [Zileuton] | 0.909 (inactive)

Row | SMILES | growth AUC normalised to DMSO control
21 | CS(=O)(=O)OCCCCOS(C)(=O)=O [Busulfan] | 1 (inactive)
22 | COc1ccccc1N1CCN(CCCCNC(=O)c2ccc3ccccc3c2)CC1 | 0.997 (inactive)
23 | Nc1nc(F)nc2c1ncn2[C@@H]1O[C@H](CO)[C@@H](O)[C@@H]1O [Fludarabine] | 1.01 (inactive)
24 | CN(C)CCC=C1c2ccccc2COc2ccccc21 [Doxepin hydrochloride] | 0.972 (inactive)
25 | Cc1nnc(SCC2=C(C(=O)O)N3C(=O)[C@@H](NC(=O)Cn4cnnn4)[C@H]3SC2)s1 [Cefazolin sodium salt] | 0.0609 (active)
26 | CC(C)n1c(/C=C/C(O)CC(O)CC(=O)O)c(-c2ccc(F)cc2)c2ccccc21 (centres undefined) [Fluvastatin sodium salt] | 1 (inactive)
27 | CC(=O)O[C@H]1C[C@@H]2CC[C@@H]3[C@H](CC[C@@]4(C)[C@H]3C[C@H]([N+]3(C)CCCCC3)[C@@H]4OC(C)=O)[C@@]2(C)C[C@@H]1N1CCCCC1 [Vecuronium bromide] | 1.05 (inactive)
28 | CCSc1ccc2c(c1)N(CCCN1CCN(C)CC1)c1ccccc1S2 [Thiethylperazine maleate] | 1.02 (inactive)
29 | C[C@@H]1C[C@H]2[C@@H]3CCC4=CC(=O)C=C[C@]4(C)[C@@]3(Cl)[C@@H](O)C[C@]2(C)[C@@]1(OC(=O)c1ccco1)C(=O)CCl [Mometasone furoate] | 1.05 (inactive)
30 | NCCc1ccc(O)c(O)c1 [Dopamine hydrochloride] | 1.07 (inactive)
31 | Oc1ncnc2[nH]ncc12 [Allopurinol] | 1.01 (inactive)
32 | O=C1Nc2ccc(Cl)cc2[C@@](C#CC2CC2)(C(F)(F)F)O1 [Efavirenz] | 0.991 (inactive)
33 | COc1ccc(CN(CCN(C)C)c2ccccn2)cc1 [Pyrilamine maleate] | 0.99 (inactive)
34 | CNCC[C@@H](Oc1ccccc1C)c1ccccc1 [Tomoxetine hydrochloride] | 1.02 (inactive)
35 | CC(=O)NC[C@H]1CN(c2ccc(N3CCOCC3)c(F)c2)C(=O)O1 [Linezolid] | 0.582 (active)
36 | Cc1ccc(-c2cc(C(F)(F)F)nn2-c2ccc(S(N)(=O)=O)cc2)cc1 [Celecoxib] | 0.85 (inactive)
37 | NS(=O)(=O)c1cc2c(cc1C(F)(F)F)NC(Cc1ccccc1)NS2(=O)=O (centres undefined) [Bendroflumethiazide] | 1.02 (inactive)
38 | O=C(Nc1ccccc1)OCC(CN1CCCCC1)OC(=O)Nc1ccccc1 (centres undefined) [Diperodon hydrochloride] | 1.02 (inactive)
39 | COc1ccc(C(=O)NCc2cccnc2)cc1C(=O)NCc1cccnc1 [Picotamide monohydrate] | 0.997 (inactive)
